Structures can show the parent of a compound that is named as a salt. ± gives the standard deviation of the averaged measurements.
What was measured:
[1] = test system: Saccharomyces cerevisiae BY4741 SeMeCo community; assay: mean cell size (pixel area) (pixels); higher = larger cells; details: 10 µM; 24 h; SM minimal medium
Summary of the method: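 A Saccharomyces cerevisiae BY4741 community carrying four plasmids, each with a fluorescent marker and each complementing one auxotrophy, was exposed for 24 h to drug at a final 10 µM in SM medium in acoustically predosed 384-well plates. The overnight preculture (OD600 = 1.0) was diluted to OD600 = 0.3 before 70 µl was added per well. Cells were then fixed with paraformaldehyde, imaged by automated confocal microscopy and analysed in Harmony to derive mean cell pixel area per well, averaged over 3 replicates. Same SeMeCo high-content imaging drug screen: Selleck FDA-approved drugs at 10 µM, 24 h in SM medium, 384-well plates, 3 replicates.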

[2] = test system: Saccharomyces cerevisiae BY4741 SeMeCo community; assay: z-score of prototroph abundance vs DMSO median; higher = larger share of this subpopulation than in DMSO controls; details: 10 µM; 24 h; SM minimal medium; subpopulation (auxotrophy): Prototroph
Summary of the method: (§1)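 Automated confocal microscopy of paraformaldehyde-fixed cells was used to follow a Saccharomyces cerevisiae BY4741 community carrying four plasmids, each restoring one auxotrophy and encoding a distinct fluorescent protein. The community was pre-grown overnight to OD600 1.0, diluted to 0.3, and added at 70 µl to 384-well plates acoustically predosed with library drugs (10 µM final) for 24 h of growth in minimal SM medium. Single-auxotroph fluorescent strains set thresholds and autofluorescence correction, and each subpopulation's abundance was scored as a z-score against the vehicle-well median.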

[3] = test system: Saccharomyces cerevisiae BY4741 SeMeCo community; assay: z-score of subpopulation abundance vs DMSO median, subpopulation auxotrophic for M; higher = larger share of this subpopulation than in DMSO controls; details: 10 µM; 24 h; SM minimal medium; subpopulation (auxotrophy): M
Summary of the method: as §1

[4] = test system: Saccharomyces cerevisiae BY4741 SeMeCo community; assay: z-score of subpopulation abundance vs DMSO median, subpopulation auxotrophic for L; higher = larger share of this subpopulation than in DMSO controls; details: 10 µM; 24 h; SM minimal medium; subpopulation (auxotrophy): L
Summary of the method: as §1

[5] = test system: Saccharomyces cerevisiae BY4741 SeMeCo community; assay: z-score of subpopulation abundance vs DMSO median, subpopulation auxotrophic for U; higher = larger share of this subpopulation than in DMSO controls; details: 10 µM; 24 h; SM minimal medium; subpopulation (auxotrophy): U
Summary of the method: as §1

[6] = test system: Saccharomyces cerevisiae BY4741 SeMeCo community; assay: z-score of subpopulation abundance vs DMSO median, subpopulation auxotrophic for H; higher = larger share of this subpopulation than in DMSO controls; details: 10 µM; 24 h; SM minimal medium; subpopulation (auxotrophy): H
Summary of the method: as §1

[7] = test system: Saccharomyces cerevisiae BY4741 SeMeCo community; assay: z-score of subpopulation abundance vs DMSO median, subpopulation auxotrophic for LU; higher = larger share of this subpopulation than in DMSO controls; details: 10 µM; 24 h; SM minimal medium; subpopulation (auxotrophy): LU
Summary of the method: as §1

[8] = test system: Saccharomyces cerevisiae BY4741 SeMeCo community; assay: z-score of subpopulation abundance vs DMSO median, subpopulation auxotrophic for HM; higher = larger share of this subpopulation than in DMSO controls; details: 10 µM; 24 h; SM minimal medium; subpopulation (auxotrophy): HM
Summary of the method: as §1

[9] = test system: Saccharomyces cerevisiae BY4741 SeMeCo community; assay: z-score of subpopulation abundance vs DMSO median, subpopulation auxotrophic for HU; higher = larger share of this subpopulation than in DMSO controls; details: 10 µM; 24 h; SM minimal medium; subpopulation (auxotrophy): HU
Summary of the method: as §1

[10] = test system: Saccharomyces cerevisiae BY4741 SeMeCo community; assay: z-score of subpopulation abundance vs DMSO median, subpopulation auxotrophic for UM; higher = larger share of this subpopulation than in DMSO controls; details: 10 µM; 24 h; SM minimal medium; subpopulation (auxotrophy): UM
Summary of the method: as §1

[11] = test system: Saccharomyces cerevisiae BY4741 SeMeCo community; assay: z-score of subpopulation abundance vs DMSO median, subpopulation auxotrophic for HL; higher = larger share of this subpopulation than in DMSO controls; details: 10 µM; 24 h; SM minimal medium; subpopulation (auxotrophy): HL
Summary of the method: as §1

[12] = test system: Saccharomyces cerevisiae BY4741 SeMeCo community; assay: z-score of subpopulation abundance vs DMSO median, subpopulation auxotrophic for HLU; higher = larger share of this subpopulation than in DMSO controls; details: 10 µM; 24 h; SM minimal medium; subpopulation (auxotrophy): HLU
Summary of the method: as §1

[13] = test system: Saccharomyces cerevisiae BY4741 SeMeCo community; assay: z-score of subpopulation abundance vs DMSO median, subpopulation auxotrophic for HLM; higher = larger share of this subpopulation than in DMSO controls; details: 10 µM; 24 h; SM minimal medium; subpopulation (auxotrophy): HLM
Summary of the method: as §1

[14] = test system: Saccharomyces cerevisiae BY4741 SeMeCo community; assay: z-score of subpopulation abundance vs DMSO median, subpopulation auxotrophic for HUM; higher = larger share of this subpopulation than in DMSO controls; details: 10 µM; 24 h; SM minimal medium; subpopulation (auxotrophy): HUM
Summary of the method: as §1

[15] = test system: Saccharomyces cerevisiae BY4741 SeMeCo community; assay: z-score of subpopulation abundance vs DMSO median, subpopulation auxotrophic for LUM; higher = larger share of this subpopulation than in DMSO controls; details: 10 µM; 24 h; SM minimal medium; subpopulation (auxotrophy): LUM
Summary of the method: as §1

[16] = test system: Saccharomyces cerevisiae BY4741 SeMeCo community; assay: z-score of subpopulation abundance vs DMSO median, subpopulation auxotrophic for HLUM; higher = larger share of this subpopulation than in DMSO controls; details: 10 µM; 24 h; SM minimal medium; subpopulation (auxotrophy): HLUM
Summary of the method: as §1

[17] = test system: Saccharomyces cerevisiae BY4741 SeMeCo community; assay: z-score of subpopulation abundance vs DMSO median, subpopulation auxotrophic for LM; higher = larger share of this subpopulation than in DMSO controls; details: 10 µM; 24 h; SM minimal medium; subpopulation (auxotrophy): LM
Summary of the method: as §1

Nc1ccc(/N=N/c2ccccc2)c(N)n1 [Phenazopyridine HCl]
mean cell size [1]: 12.5 ± 0.25 | z-score of prototroph abundance [2]: 2.41 | z-score of subpopulation abundance [3]: 0.28 | z-score of subpopulation abundance [4]: 0.42 | z-score of subpopulation abundance [5]: -2.82 | z-score of subpopulation abundance [6]: 1.88 | z-score of subpopulation abundance [7]: -2.56 | z-score of subpopulation abundance [8]: 0.02 | z-score of subpopulation abundance [9]: -2.46 | z-score of subpopulation abundance [10]: -2.74 | z-score of subpopulation abundance [11]: 0.92 | z-score of subpopulation abundance [12]: -1.56 | z-score of subpopulation abundance [13]: 0.39 | z-score of subpopulation abundance [14]: -1.7 | z-score of subpopulation abundance [15]: -1.8

CC1(C)S[C@@H]2[C@H](NC(=O)[C@H](N)c3ccccc3)C(=O)N2[C@H]1C(=O)OCOC(=O)[C@@H]1N2C(=O)C[C@H]2S(=O)(=O)C1(C)C [Sultamicillin]
mean cell size [1]: 12.26 ± 0.082 | z-score of prototroph abundance [2]: -1.74 | z-score of subpopulation abundance [3]: 0.2 | z-score of subpopulation abundance [4]: 1.05 | z-score of subpopulation abundance [5]: 0.83 | z-score of subpopulation abundance [6]: 1.56 | z-score of subpopulation abundance [7]: 0.83 | z-score of subpopulation abundance [9]: 2.39 | z-score of subpopulation abundance [12]: 1.83 | z-score of subpopulation abundance [13]: 1.63 | z-score of subpopulation abundance [14]: 1.4 | z-score of subpopulation abundance [15]: 1.13 | z-score of subpopulation abundance [16]: 0.86

CC(C)COCC(CN(Cc1ccccc1)c1ccccc1)N1CCCC1 (centres undefined) [Bepridil hydrochloride]
z-score of prototroph abundance [2]: -1.24 | z-score of subpopulation abundance [3]: -0.18 | z-score of subpopulation abundance [4]: 0.85 | z-score of subpopulation abundance [5]: -0.09 | z-score of subpopulation abundance [6]: 1.08 | z-score of subpopulation abundance [7]: 1.16 | z-score of subpopulation abundance [17]: -0.16 | z-score of subpopulation abundance [8]: 0.11 | z-score of subpopulation abundance [9]: 0.45 | z-score of subpopulation abundance [10]: 0.18 | z-score of subpopulation abundance [11]: 1.07 | z-score of subpopulation abundance [12]: 0.92 | z-score of subpopulation abundance [13]: 2.56 | z-score of subpopulation abundance [14]: 1.35 | z-score of subpopulation abundance [15]: 1.57 | z-score of subpopulation abundance [16]: 2.72

CC[C@H]1OC(=O)[C@H](C)[C@@H](O[C@H]2C[C@@](C)(OC)[C@@H](O)[C@H](C)O2)[C@H](C)[C@@H](O[C@@H]2O[C@H](C)C[C@H](N(C)C)[C@H]2O)[C@](C)(O)C[C@@H](C)C(=O)[C@H](C)[C@@H](O)[C@]1(C)O [Erythromycin thiocyanate]
z-score of prototroph abundance [2]: 0.64 | z-score of subpopulation abundance [3]: 0.78 | z-score of subpopulation abundance [4]: -0.64 | z-score of subpopulation abundance [5]: 0.41 | z-score of subpopulation abundance [6]: -1.72 | z-score of subpopulation abundance [7]: -0.22 | z-score of subpopulation abundance [17]: 0.36 | z-score of subpopulation abundance [8]: 0.23 | z-score of subpopulation abundance [9]: -0.7 | z-score of subpopulation abundance [10]: 0.06 | z-score of subpopulation abundance [11]: -0.71 | z-score of subpopulation abundance [12]: -0.56 | z-score of subpopulation abundance [13]: -0.68 | z-score of subpopulation abundance [14]: -0.41 | z-score of subpopulation abundance [15]: -0.09 | z-score of subpopulation abundance [16]: 0

Cc1c(C)c2c(c(C)c1O)CCC(C)(CCCC(C)CCCC(C)CCCC(C)C)O2 (centres undefined) [Vitamin E]
z-score of prototroph abundance [2]: 0.82 | z-score of subpopulation abundance [3]: -0.6 | z-score of subpopulation abundance [4]: -0.8 | z-score of subpopulation abundance [5]: 0.13 | z-score of subpopulation abundance [6]: -0.89 | z-score of subpopulation abundance [7]: -0.31 | z-score of subpopulation abundance [17]: -0.64 | z-score of subpopulation abundance [8]: -1.28 | z-score of subpopulation abundance [9]: 0.51 | z-score of subpopulation abundance [10]: -0.04 | z-score of subpopulation abundance [11]: -1.01 | z-score of subpopulation abundance [12]: -1.19 | z-score of subpopulation abundance [13]: -1.72 | z-score of subpopulation abundance [14]: -0.31 | z-score of subpopulation abundance [15]: -0.41 | z-score of subpopulation abundance [16]: -1.29

CN(C)c1cc(NC(=O)CNC(C)(C)C)c(O)c2c1CC1CC3C(N(C)C)C(=O)C(C(N)=O)=C(O)C3(O)C(=O)C1=C2O (centres undefined) [Tigecycline]
z-score of subpopulation abundance [3]: -1.16 | z-score of subpopulation abundance [4]: -1.67 | z-score of subpopulation abundance [5]: 0.22 | z-score of subpopulation abundance [6]: 0.59 | z-score of subpopulation abundance [7]: -0.07 | z-score of subpopulation abundance [17]: -0.64 | z-score of subpopulation abundance [8]: -0.15 | z-score of subpopulation abundance [9]: 1.34 | z-score of subpopulation abundance [10]: -0.23 | z-score of subpopulation abundance [12]: -0.27 | z-score of subpopulation abundance [13]: 0.02 | z-score of subpopulation abundance [14]: -0.19 | z-score of subpopulation abundance [15]: -0.85 | z-score of subpopulation abundance [16]: -0.04

Clc1ccc(C(Cn2ccnc2)OCc2ccsc2Cl)c(Cl)c1 (centres undefined) [Tioconazole]
mean cell size [1]: 12.1 ± 0.12 | z-score of prototroph abundance [2]: -7.82 | z-score of subpopulation abundance [3]: -0.92 | z-score of subpopulation abundance [4]: -2.45 | z-score of subpopulation abundance [5]: 1.22 | z-score of subpopulation abundance [6]: 19.7 | z-score of subpopulation abundance [7]: -0.51 | z-score of subpopulation abundance [9]: 10.2 | z-score of subpopulation abundance [10]: 8.69 | z-score of subpopulation abundance [11]: 6.06 | z-score of subpopulation abundance [12]: 3.35 | z-score of subpopulation abundance [13]: 20 | z-score of subpopulation abundance [14]: 3.39 | z-score of subpopulation abundance [16]: 15.6

Reference: the supplement of paper PMC8975748
